# The full list was thinned out, with hits kept by preference.
# CBFb-RUNX1 inh = inhibitors of human CBF-beta and RUNX1 interaction; 230,000 tested, under 10 active; Potency, µM (series often up to 59.8 µM), usual class: inhibitors; AID 1477; AlphaScreen CBFb-His/RUNX1-biotin binding, biochemical
#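 Room-temperature protein-protein interaction test with 30 nM each of His-tagged CBF-beta and biotinylated RUNX1, 15 min with compound, then 90 min with nickel plus streptavidin beads. Signal read in AlphaScreen mode.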
# Glioma ERSR ind = induces the endoplasmic reticulum stress response in human glioma cells; 420,000 compounds, 0.02% hits; AID 602332; Potency, µM, actives largely listed as activators; U87-MG GRP78 promoter luciferase reporter, 16 h; further: series mostly up to about 76 µM; nearly all actives have a fitted effect of over 35% in size
#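 Stably transfected U87-MG glioma cells carrying a GRP78-based luciferase sensor; 16 h compound incubation. Luminescence end-point read 10 min after Bright-Glo addition at room temperature.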
# ClpP mod = qHTS Assay for Activators of ClpP; AID 651965, 2013; purified B. subtilis ClpP, FRET peptide cleavage, 20 min; 340,000 compounds, 1.9% hits; Potency, µM (top dose mostly 57.5 µM); active means well fitted falling curve with a large enough effect; inconclusive means small, poorly fitted or top-dose-only effect; inactive means no such curve, though single readings can be large or run the other way; further: the source files actives as falling curves though it sought activators and does not explain the sign; nearly all actives have a fitted effect of over 65% in size
# Target sequence (P80244 whole entry, looked up): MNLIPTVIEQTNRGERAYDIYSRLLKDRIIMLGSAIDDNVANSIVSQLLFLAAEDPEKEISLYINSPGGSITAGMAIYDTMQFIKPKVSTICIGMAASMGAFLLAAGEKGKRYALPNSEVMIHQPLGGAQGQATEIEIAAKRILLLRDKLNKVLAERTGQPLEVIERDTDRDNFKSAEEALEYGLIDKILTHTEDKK
#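 FRET quenching reversal measured ClpP activation: 10 microg/mL B. subtilis ClpP at pH 8 with the FRET-FV decapeptide, read at 430 nm after 320 nm excitation. The 20-min minus 0-min signal was scaled between DMSO/no-enzyme wells and ADEP (5.8 microM final).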
# a7 integrin act = integrin-mediated muscular dystrophy alleviation activation | alpha7betagal myoblasts, beta-gal FDG fluorescence, 48 h | Potency, µM (doses to about 38.3 µM), usual class: activators | 350,000 compounds, 0.064% hits; further: nearly all actives have a fitted effect of over 60% in size
#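 alpha7betagal+/- myoblasts (passage 13, 250/well) treated 48 h at 37C with compounds at 1:260 dilution of DMSO stock. Lysed, then beta-galactosidase activity read as FDG fluorescence (ex 480/em 540) after 30 min, with pre-read for autofluorescence.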
# Apoferritin bind = binds horse apoferritin like a general anesthetic. Potency, µM (series often up to 77.5 µM), usual class: inhibitors. 350,000 compounds, 0.074% hits. P02791. apoferritin/1-aminoanthracene competitive binding, fluorescence; further: nearly all actives have a fitted effect of over 20% in size
# Target sequence (P02791 2-175 limits assumed): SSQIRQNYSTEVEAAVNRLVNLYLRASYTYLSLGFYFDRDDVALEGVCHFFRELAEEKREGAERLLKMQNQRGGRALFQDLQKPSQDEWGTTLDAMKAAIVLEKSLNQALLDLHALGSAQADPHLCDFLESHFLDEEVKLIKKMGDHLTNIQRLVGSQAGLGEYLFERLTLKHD
#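 Concentration-response curves derived by four-parameter Hill fitting of normalized fluorescence, where compounds displaced 1-AMA from 10 uM horse apoferritin following a brief 10 min room-temperature incubation; propofol titration acted as positive control.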
# N370S GC mod = inhibits or activates N370S mutant glucocerebrosidase | N370S GC spleen homogenate, 4MU-glucoside fluorescence | 330,000 compounds, 0.092% hits | AID 2101 | Potency, µM (highest dose often 59.4 µM), hits mostly inhibitors
# Numbers stand for hits; – = inactive; ? = inconclusive; · = no result shown. Unless noted, the call rests on the fitted dose curve; in most records, active means well fitted curve in the direction sought with a large enough effect; inconclusive means small, poorly fitted or top-dose-only effect, or another doubt; inactive means no such curve, though single readings can be large; an effect the other way counts as inactive or inconclusive.
SMILES,CBFb-RUNX1 inh,Glioma ERSR ind,ClpP mod,a7 integrin act,Apoferritin bind,N370S GC mod
O=C(Cn1c(-c2cccs2)cc2cc(F)ccc21)NCCCN1CCN(c2ccc(F)cc2)CC1,·,–,32µM,·,–,·
COC(=O)CN(c1ccccn1)S(=O)(=O)c1ccccc1,–,–,11µM,–,–,–
O=C(NCCc1ccccc1)c1ccc(-c2ccc(F)c(F)c2)c2ccoc12,·,–,35µM,·,·,·
O=C(CCS(=O)(=O)Cc1ccccc1)N1CCN(c2ccccc2)CC1,–,–,–,–,–,–
Cc1cc[n+](-c2nc3ccccc3nc2[N-]S(=O)(=O)c2ccccc2)cc1,–,–,–,–,–,–
O=[N+]([O-])c1ccc(CNc2cccc(F)c2)s1,·,–,–,–,?,–
CCOc1cc(/C=N/N=C(N)N)ccc1OCc1ccc(Cl)cc1,–,–,–,–,?,–
COc1cc2c(C#N)c(N3CCCCC3)nc(N)c2c(N)n1,–,–,28.2µM,–,–,–
CN(CC(=O)Nc1ccccc1Br)C(=O)c1ccc(-c2ccc(Cl)cc2)o1,·,–,31.6µM,–,?,–
CC(CC(=O)Nc1cccc(Cl)c1)c1ccccc1 (stereo not drawn),–,–,14.1µM,–,?,–
CC(=O)Nc1cccc(NC(=O)Cc2cccs2)c1,·,–,–,–,–,–
CCCCCCCCC(=O)N/N=C/c1ccccn1,–,–,–,–,13µM,–
NC(=O)[C@@H]1CCCN1Cc1c(C(=O)N2CCN(C3CCCCC3)CC2)nc2ccccn12,·,–,18µM,–,–,–
CCOc1ccc(S(=O)(=O)NCc2ccc(Cl)cc2)c2cccnc12,–,–,15.8µM,–,–,–
O=C(COc1ccccc1C(=O)OCC(=O)N1CCOCC1)Nc1ccc(Br)cc1,·,·,–,·,·,·
O=[N+]([O-])c1ccc2c(c1)C=C/C2=C/c1ccccc1,·,–,–,·,·,·
Cc1cc2n(n1)C(c1ccc3c(c1)OCO3)Nc1c(C)cccc1-2 (stereo not drawn),–,–,–,–,?,?
O=[N+]([O-])c1cc2nc(O)c(O)nc2cc1[N+](=O)[O-],–,–,·,·,–,12.6µM
NC(N)=N/N=C/c1ccccc1,–,–,–,–,–,–
COc1ccc(N=c2oc3cc(O)ccc3cc2C(=O)NCC2CCCO2)cc1 (stereo not drawn),–,–,–,–,–,–
COCC1CCCN(Cc2ccc3c(c2)CN(C(=O)c2ccc(-n4cccn4)cc2)CCO3)C1 (stereo not drawn),·,–,·,·,·,·
Cc1nc(C)c(-c2ccc(SCC(=O)Nc3ccccc3F)nn2)s1,·,–,–,·,22µM,·
Cc1nn(-c2ccc(F)cc2)c(C)c1CNC(=O)c1ccc(-n2cc(NC(=O)c3ccoc3)cn2)cc1,·,–,·,·,·,·
CC(C)Oc1ccc(C(=O)NCC2Cc3cc(F)cc(-c4cnccn4)c3O2)cc1 (stereo not drawn),·,–,·,·,·,·
Cc1cc(C)n(C(=O)c2cccc([N+](=O)[O-])c2C)n1,·,–,–,–,–,–
SMILES,CBFb-RUNX1 inh,Glioma ERSR ind,ClpP mod,a7 integrin act,Apoferritin bind,N370S GC mod
CCOC(=O)C1=C(CC)Nc2ccccc2N=C1NC(=O)c1ccc(C)c(S(=O)(=O)N2CCOCC2)c1,·,–,–,–,·,–
Cc1ccc(CNc2ncnc3sc(C(=O)N4CCCC(C(N)=O)C4)c(C)c23)o1 (stereo not drawn),·,–,·,·,·,·
O=C(CSc1ccc(-c2nc3ccccc3[nH]2)cn1)Nc1ccc2c(c1)OCCO2,–,?,25µM,–,–,–
COCCN1CCN(C(=O)c2cnn(-c3nccc(-c4ccco4)n3)c2C(C)C)CC1,·,–,·,·,·,·
COc1ccc(Br)cc1CNC(=O)c1ccc2nc(C(C)C)oc2c1,·,–,–,·,–,·
O=C(Cc1ccccc1[N+](=O)[O-])NCc1ccc2c(c1)OCO2,–,–,31.6µM,–,–,–
C/C(CC(=O)Nc1ccc(Cl)c(C(F)(F)F)c1)=N\NC(=O)c1cnccn1,·,–,–,4.47µM,–,–

# Screening data as filed in PubChem.
